# Key:
# [1] = target: Sphingosine kinase 1 (Homo sapiens) (UniProt Q9NYA1); conditions: at 1 µM;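 further: mean SPHK1 inhibition value reported from the GSK PKIS kinase panel screen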
# [2] = target: T1, Sphingosine kinase 2 (Homo sapiens) (UniProt Q9NRA0); conditions: at 0.1 µM
# T1 sequence (whole entry): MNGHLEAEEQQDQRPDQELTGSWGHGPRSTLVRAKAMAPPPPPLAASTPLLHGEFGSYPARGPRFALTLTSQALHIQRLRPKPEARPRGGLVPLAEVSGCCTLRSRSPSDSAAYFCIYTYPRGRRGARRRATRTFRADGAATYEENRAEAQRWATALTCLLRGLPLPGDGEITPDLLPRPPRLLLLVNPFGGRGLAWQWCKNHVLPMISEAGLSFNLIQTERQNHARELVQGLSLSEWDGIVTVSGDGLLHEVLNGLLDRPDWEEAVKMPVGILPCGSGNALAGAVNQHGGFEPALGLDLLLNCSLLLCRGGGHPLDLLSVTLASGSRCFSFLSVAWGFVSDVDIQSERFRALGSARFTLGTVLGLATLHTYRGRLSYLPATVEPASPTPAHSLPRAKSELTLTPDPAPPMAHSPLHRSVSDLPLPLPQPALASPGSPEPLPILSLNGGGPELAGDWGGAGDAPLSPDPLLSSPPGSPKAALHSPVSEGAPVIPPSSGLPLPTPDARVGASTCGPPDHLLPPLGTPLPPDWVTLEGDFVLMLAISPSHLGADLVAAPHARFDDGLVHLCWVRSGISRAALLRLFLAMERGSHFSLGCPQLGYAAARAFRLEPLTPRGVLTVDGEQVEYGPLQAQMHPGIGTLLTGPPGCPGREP
# [3] = target: T1, Sphingosine kinase 2 (Homo sapiens); conditions: at 1 µM
# [4] = target: Casein kinase II subunit alpha (Homo sapiens) (UniProt P68400); conditions: at 0.1 µM
# Casein kinase II subunit alpha (Homo sapiens), sequence (P68400 whole entry, looked up): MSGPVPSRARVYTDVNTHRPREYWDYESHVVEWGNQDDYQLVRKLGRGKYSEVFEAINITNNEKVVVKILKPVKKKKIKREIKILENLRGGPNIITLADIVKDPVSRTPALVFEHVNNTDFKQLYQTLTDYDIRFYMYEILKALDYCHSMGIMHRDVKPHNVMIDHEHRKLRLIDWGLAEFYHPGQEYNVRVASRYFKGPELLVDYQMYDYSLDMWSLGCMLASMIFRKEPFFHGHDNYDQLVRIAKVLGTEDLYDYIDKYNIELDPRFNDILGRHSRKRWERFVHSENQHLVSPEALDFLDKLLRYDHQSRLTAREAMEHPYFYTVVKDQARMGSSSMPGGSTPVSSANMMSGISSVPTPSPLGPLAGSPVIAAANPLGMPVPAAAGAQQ
# [5] = target: Casein kinase II subunit alpha (Homo sapiens) (UniProt P68400); conditions: at 1 µM
# [6] = target: T2, Inhibitor of nuclear factor kappa-B kinase subunit alpha (Homo sapiens) (UniProt O15111); conditions: at 0.1 µM
# T2 sequence (whole entry): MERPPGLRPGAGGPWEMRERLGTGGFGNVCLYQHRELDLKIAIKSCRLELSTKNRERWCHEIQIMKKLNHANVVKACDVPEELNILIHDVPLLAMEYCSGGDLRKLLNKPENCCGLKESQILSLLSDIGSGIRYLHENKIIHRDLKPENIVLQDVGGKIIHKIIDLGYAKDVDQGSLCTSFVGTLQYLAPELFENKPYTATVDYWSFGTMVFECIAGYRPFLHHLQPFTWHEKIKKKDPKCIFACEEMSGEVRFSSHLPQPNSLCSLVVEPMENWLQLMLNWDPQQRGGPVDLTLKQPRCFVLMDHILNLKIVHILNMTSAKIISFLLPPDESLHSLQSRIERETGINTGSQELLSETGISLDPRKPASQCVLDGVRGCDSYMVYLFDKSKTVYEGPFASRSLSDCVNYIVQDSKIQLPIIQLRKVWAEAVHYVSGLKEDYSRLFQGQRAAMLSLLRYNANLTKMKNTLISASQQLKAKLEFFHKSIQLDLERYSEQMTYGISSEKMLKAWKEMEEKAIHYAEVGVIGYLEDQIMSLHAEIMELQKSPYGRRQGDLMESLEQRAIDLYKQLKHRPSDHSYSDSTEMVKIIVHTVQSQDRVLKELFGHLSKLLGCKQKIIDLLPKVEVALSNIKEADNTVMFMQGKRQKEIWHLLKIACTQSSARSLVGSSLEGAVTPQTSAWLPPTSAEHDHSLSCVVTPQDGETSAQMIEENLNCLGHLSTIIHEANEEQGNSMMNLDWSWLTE
# [7] = target: T2, Inhibitor of nuclear factor kappa-B kinase subunit alpha (Homo sapiens); conditions: at 1 µM
# [8] = target: T3, Inhibitor of nuclear factor kappa-B kinase subunit beta (Homo sapiens) (UniProt O14920); conditions: at 0.1 µM
# T3 sequence (whole entry): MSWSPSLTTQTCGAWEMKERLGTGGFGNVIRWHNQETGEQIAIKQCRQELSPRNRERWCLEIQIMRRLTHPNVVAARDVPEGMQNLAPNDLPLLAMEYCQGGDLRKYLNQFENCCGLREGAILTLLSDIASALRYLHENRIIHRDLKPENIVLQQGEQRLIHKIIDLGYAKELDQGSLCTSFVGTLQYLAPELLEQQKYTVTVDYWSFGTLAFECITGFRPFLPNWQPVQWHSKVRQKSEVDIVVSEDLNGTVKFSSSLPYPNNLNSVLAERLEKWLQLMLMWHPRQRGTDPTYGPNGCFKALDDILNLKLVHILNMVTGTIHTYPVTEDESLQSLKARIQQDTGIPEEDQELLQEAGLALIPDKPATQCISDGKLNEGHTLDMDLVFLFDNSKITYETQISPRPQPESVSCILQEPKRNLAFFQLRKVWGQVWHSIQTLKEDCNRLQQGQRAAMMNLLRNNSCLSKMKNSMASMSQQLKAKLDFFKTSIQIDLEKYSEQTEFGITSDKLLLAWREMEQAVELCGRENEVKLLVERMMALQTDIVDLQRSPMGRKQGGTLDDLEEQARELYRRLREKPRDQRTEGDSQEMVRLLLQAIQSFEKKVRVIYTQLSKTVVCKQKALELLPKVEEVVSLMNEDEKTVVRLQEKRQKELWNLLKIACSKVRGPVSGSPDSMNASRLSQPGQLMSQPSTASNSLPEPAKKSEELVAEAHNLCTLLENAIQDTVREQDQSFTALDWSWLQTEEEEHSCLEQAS
# [9] = target: T3, Inhibitor of nuclear factor kappa-B kinase subunit beta (Homo sapiens); conditions: at 1 µM
# [10] = target: T4, Inhibitor of nuclear factor kappa-B kinase subunit epsilon (Homo sapiens) (UniProt Q14164); conditions: at 0.1 µM
# T4 sequence (whole entry): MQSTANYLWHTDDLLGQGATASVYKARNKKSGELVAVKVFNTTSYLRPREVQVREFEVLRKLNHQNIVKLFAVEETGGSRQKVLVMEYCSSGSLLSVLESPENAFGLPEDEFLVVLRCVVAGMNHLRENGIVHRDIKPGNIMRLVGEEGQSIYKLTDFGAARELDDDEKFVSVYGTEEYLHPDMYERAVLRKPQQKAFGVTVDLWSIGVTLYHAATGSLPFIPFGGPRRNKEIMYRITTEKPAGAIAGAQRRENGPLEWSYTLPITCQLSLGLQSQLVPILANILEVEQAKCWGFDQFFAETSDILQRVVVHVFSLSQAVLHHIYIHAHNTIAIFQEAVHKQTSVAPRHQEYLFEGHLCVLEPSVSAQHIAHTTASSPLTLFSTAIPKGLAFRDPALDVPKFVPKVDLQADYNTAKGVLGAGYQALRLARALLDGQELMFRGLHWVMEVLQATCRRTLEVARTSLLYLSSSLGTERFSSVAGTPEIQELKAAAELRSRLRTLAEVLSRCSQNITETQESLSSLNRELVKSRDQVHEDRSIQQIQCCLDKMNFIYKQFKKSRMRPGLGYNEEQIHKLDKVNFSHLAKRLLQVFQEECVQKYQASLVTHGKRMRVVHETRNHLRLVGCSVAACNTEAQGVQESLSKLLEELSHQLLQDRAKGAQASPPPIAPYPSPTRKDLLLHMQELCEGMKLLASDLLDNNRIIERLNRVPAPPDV
# [11] = target: T4, Inhibitor of nuclear factor kappa-B kinase subunit epsilon (Homo sapiens); conditions: at 1 µM
# [12] = target: T5, Serine/threonine-protein kinase Nek1 (Homo sapiens) (UniProt Q96PY6); conditions: at 0.1 µM
# T5 sequence (whole entry): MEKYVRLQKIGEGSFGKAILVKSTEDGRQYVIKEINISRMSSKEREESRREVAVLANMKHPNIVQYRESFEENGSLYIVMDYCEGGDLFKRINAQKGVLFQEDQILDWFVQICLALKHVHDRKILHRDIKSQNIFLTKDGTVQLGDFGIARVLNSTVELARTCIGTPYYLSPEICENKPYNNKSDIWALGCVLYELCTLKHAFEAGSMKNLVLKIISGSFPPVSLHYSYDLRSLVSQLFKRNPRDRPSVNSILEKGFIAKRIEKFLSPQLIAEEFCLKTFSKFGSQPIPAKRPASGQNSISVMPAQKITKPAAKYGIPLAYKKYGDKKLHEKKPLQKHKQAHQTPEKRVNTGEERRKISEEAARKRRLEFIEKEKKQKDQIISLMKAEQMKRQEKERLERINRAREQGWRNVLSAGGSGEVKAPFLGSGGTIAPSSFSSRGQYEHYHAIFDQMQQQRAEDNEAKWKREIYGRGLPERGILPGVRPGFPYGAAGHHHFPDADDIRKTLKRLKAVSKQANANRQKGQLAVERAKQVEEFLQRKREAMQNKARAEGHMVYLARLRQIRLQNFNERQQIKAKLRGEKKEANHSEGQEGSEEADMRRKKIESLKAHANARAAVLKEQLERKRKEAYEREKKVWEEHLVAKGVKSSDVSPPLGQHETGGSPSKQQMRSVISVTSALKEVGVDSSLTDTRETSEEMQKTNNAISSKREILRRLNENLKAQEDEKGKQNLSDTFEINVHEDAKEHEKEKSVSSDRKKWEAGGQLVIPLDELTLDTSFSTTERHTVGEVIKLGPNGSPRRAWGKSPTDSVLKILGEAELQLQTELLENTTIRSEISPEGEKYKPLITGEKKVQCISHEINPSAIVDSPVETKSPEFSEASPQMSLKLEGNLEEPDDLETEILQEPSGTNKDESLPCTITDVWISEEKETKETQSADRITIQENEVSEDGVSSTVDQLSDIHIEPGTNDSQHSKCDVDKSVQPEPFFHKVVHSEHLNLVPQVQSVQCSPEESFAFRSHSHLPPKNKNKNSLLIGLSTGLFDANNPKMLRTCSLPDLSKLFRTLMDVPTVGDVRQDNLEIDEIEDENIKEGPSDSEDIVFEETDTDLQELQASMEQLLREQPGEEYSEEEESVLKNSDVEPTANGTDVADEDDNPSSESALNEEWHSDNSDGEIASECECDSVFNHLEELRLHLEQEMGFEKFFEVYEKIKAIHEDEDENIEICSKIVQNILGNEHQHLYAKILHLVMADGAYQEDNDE
# [13] = target: T5, Serine/threonine-protein kinase Nek1 (Homo sapiens); conditions: at 1 µM
# [14] = target: T6, Serine/threonine-protein kinase Nek2 (Homo sapiens) (UniProt P51955); conditions: at 0.1 µM
# T6 sequence (whole entry): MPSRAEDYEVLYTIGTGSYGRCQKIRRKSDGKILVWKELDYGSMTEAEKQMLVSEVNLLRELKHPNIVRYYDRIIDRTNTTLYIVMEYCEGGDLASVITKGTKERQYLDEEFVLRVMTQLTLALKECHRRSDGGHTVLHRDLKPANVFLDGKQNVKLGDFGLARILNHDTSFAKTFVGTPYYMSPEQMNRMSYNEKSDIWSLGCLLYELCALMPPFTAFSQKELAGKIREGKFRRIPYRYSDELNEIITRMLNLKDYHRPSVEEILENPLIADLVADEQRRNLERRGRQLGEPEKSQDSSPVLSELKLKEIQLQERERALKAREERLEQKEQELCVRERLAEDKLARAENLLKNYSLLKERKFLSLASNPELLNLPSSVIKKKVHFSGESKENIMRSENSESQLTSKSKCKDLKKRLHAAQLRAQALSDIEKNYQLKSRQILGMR
# [15] = target: T6, Serine/threonine-protein kinase Nek2 (Homo sapiens); conditions: at 1 µM
# [16] = target: Serine/threonine-protein kinase Nek6 (Homo sapiens) (UniProt Q9HC98); conditions: at 0.1 µM
# Serine/threonine-protein kinase Nek6 (Homo sapiens), sequence (Q9HC98 whole entry): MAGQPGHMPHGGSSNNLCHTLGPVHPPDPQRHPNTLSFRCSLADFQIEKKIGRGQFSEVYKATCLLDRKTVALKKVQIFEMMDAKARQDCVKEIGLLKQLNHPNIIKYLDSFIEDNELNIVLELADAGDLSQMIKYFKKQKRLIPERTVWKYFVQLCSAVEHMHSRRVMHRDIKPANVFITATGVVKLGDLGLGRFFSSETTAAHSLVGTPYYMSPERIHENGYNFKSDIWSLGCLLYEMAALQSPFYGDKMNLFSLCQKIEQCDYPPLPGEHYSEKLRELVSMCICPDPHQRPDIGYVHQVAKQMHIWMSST
# [17] = target: Serine/threonine-protein kinase Nek6 (Homo sapiens) (UniProt Q9HC98); conditions: at 1 µM
# [18] = target: Serine/threonine-protein kinase Nek7 (Homo sapiens) (UniProt Q8TDX7); conditions: at 0.1 µM
# Serine/threonine-protein kinase Nek7 (Homo sapiens), sequence (Q8TDX7 whole entry, looked up): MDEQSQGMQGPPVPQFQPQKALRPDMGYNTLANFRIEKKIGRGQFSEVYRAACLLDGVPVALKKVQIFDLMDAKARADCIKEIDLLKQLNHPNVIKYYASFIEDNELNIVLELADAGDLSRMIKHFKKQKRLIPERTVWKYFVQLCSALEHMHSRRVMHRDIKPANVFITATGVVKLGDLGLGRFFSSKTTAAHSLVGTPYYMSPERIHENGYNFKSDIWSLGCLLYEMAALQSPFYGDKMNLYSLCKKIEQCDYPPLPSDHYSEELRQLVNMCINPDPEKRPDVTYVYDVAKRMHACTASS
# [19] = target: T7, Serine/threonine-protein kinase Nek9 (Homo sapiens) (UniProt Q8TD19); conditions: at 0.1 µM;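 further: reported value is the mean percent inhibition of NEK9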
# T7 sequence (whole entry): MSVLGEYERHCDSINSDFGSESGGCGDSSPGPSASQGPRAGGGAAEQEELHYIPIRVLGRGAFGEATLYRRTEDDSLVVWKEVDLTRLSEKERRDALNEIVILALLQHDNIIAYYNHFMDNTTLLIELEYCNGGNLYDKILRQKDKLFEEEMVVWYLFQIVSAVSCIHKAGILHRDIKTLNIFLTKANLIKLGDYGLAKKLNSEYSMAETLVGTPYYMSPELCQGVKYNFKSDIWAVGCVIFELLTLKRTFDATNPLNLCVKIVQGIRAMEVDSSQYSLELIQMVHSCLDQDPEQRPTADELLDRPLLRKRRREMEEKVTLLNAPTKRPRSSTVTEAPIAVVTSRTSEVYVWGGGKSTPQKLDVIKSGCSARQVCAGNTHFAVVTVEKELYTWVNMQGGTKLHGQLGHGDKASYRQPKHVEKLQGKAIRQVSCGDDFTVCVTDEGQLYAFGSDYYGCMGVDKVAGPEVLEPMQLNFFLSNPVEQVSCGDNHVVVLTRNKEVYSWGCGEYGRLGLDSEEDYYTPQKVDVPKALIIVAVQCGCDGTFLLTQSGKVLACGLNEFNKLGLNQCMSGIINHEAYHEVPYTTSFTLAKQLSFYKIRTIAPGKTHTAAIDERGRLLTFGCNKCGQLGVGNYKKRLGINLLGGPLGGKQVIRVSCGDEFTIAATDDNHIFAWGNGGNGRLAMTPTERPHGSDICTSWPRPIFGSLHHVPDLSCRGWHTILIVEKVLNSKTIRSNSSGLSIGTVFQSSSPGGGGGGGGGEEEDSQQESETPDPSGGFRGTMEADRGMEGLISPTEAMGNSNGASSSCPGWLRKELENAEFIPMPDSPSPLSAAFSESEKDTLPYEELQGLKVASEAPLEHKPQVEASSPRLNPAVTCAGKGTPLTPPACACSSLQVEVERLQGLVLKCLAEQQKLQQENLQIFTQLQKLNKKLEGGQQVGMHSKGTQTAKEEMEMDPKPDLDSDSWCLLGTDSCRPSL
# [20] = target: Serine/threonine-protein kinase Nek7 (Homo sapiens) (UniProt Q8TDX7); conditions: at 1 µM
# Sphingosine kinase 1 (Homo sapiens), sequence (Q9NYA1 whole entry): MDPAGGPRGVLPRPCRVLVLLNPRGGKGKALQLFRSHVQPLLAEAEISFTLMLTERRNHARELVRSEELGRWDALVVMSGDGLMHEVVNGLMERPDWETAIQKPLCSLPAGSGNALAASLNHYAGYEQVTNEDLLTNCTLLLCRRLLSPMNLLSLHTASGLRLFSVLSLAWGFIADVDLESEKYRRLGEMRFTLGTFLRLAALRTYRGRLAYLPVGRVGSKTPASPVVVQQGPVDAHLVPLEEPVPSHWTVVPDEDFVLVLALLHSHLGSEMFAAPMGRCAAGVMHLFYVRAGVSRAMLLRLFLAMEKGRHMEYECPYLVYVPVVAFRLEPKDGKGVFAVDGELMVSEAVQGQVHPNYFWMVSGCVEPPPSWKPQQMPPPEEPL
SMILES,inhibition [1] [%],inhibition [2] [%],inhibition [3] [%],inhibition [4] [%],inhibition [5] [%],inhibition [6] [%],inhibition [7] [%],inhibition [8] [%],inhibition [9] [%],inhibition [10] [%],inhibition [11] [%],inhibition [12] [%],inhibition [13] [%],inhibition [14] [%],inhibition [15] [%],inhibition [16] [%],inhibition [17] [%],inhibition [18] [%],inhibition [19] [%],inhibition [20] [%]
COc1cc2ncn(-c3cc(OCc4ccccc4C(F)(F)F)c(C(C)=O)s3)c2cc1OC,-6.56,-0.29,-1.72,5.99,2.45,2.23,7.97,5.2,9.05,6.32,4.7,2.21,1.9,3.91,4.69,1.95,3.34,1.7,8.54,–
FC(F)(F)c1cccc(Nc2nccc(-c3cnn4nc(-c5ccccc5)ccc34)n2)c1,-2.23,-1.01,-0.56,7.97,4.42,1.94,7.04,3.55,3.27,3.76,5.2,2.32,2.59,1.73,4.5,-0.41,-0.37,2.4,8.12,1.88
